CYP2C9 act: increases human cytochrome P450 2C9 activity. AID 1024. 96,000 compounds, 1.4% hits. P11712. recombinant CYP2C9, luciferin-H conversion, luminescence; active compounds read high; factor 1 = untreated enzyme, 0 = blocked. activation factor at 5 µM;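 active = activation factor of 2 or more for CYP2C9 at a 5 µM dose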;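 also: 0 = sulfaphenazole-blocked wells and 1 = vehicle-only wells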
CYP2C19 activ: increases human CYP2C19 enzyme activity | recombinant CYP2C19, luciferin-H EGE luminescence; active compounds read high; 0 = fully inhibited enzyme, 1 = untreated enzyme | activation factor at 5 µM | 96,000 tested, under 10 active;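 active = activation factor of at least 2 at 5 µM in the primary screen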;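 also: 0 = wells with 2.5 mM tranylcypromine and 1 = vehicle-only wells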
Target sequence (P33261 whole entry, looked up): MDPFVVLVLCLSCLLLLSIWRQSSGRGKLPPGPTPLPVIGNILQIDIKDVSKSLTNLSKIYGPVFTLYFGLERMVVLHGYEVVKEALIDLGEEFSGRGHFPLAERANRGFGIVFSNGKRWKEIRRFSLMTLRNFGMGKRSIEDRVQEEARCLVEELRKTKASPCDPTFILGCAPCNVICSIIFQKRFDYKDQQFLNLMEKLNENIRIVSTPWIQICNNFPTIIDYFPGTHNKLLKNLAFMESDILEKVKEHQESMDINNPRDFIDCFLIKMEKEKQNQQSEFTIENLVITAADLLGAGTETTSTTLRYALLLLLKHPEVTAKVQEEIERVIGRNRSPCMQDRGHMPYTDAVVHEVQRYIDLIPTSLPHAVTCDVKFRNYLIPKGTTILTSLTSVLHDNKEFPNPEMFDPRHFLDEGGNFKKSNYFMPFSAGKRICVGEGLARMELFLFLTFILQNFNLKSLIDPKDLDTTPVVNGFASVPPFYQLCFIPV
Measles CPE: protection of cells from measles virus; 140,000 compounds, 1.5% hits; Measles virus-infected cells, CPE protection, absorbance; protection (pct of control), % at 4 µM; in the data active = protection mostly above about 24%, no sharp cut-off; inactive = mostly below about 26%
CYP2C19 inhib: inhibitors of human CYP2C19; P33261; CYP2C19 Supersomes, luciferin-H EGE luminescence, 30 min; inhibition, % at 5 µM; 96,000 compounds, 21% hits;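 active = CYP2C19 inhibition above a set limit at 5 µM in the primary screen, cut at about 50% in these data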;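 also: plate controls were negative control wells for no effect and 2.5 mM tranylcypromine positive control for full effect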
CYP2C9 inhib: blocks human cytochrome P450 2C9 | P11712 | CYP2C9 Supersomes, luciferin-H conversion, luminescence | inhibition, % at 5 µM | 96,000 compounds, 20% hits;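 active = blocking of liver enzyme CYP2C9 beyond about 50% at 5 µM, limit read from the data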
An asterisk follows results filed as active; x = no result shown. A selection: hits, their analogues and other compounds. The true share with any hit is near 22%.

SMILES	CYP2C9 act	CYP2C19 activ	Measles CPE	CYP2C19 inhib	CYP2C9 inhib
CCN1CCN(S(=O)(=O)c2cccs2)CC1	1.1	1.1	13	-8	-13
CCOC(=O)N1CCN(S(=O)(=O)c2ccc(OCC(=O)OC)cc2)CC1	0.9	0.8	12	22	11
Cc1ccc(C(=O)CSc2nc(-c3ccccc3)ccc2C#N)cc1	x	x	14	x	x
COc1cccc(CNc2nc3nc(C)cc(C)n3n2)c1	1.6	0.7	29	29	-61
COCCN1C(=O)N[C@@H](c2cccs2)C(C(=O)OC)=C1C	x	x	21	x	x
COc1ccc(N(CC(=O)NN=C2CCCC2)S(=O)(=O)c2ccccc2)cc1	0.8	0.5	44*	51*	21
COc1ccc(C(=O)Nc2nc(C)c(C(=O)N(C)C)s2)cc1OC	1	0.9	35*	6	-4
CC1CCCCC12NC(=O)N(CC(=O)NC(=O)Nc1ccc3c(c1)OCCO3)C2=O (configuration not stated)	1	0.8	20	19	1
O=C(CSCc1ccccc1)N1CCN(c2ccc(F)cc2)CC1	0.8	0.5	9	49	21
CC(C)(C)c1cc(NC(=O)COC(=O)C2CC2)n(-c2ccccc2)n1	0.8	0.4	1	56*	23
CCN(CC)CCN1C(=O)C(=O)/C(=C(/O)c2c(C)[nH]c(C(=O)OC)c2C)C1c1ccc(OC)cc1 (configuration not stated)	1.3	0.9	29	7	-31
Cc1ccc(S(=O)(=O)N2CCC(C(=O)Nc3ccc4c(c3)OCO4)CC2)cc1	1.1	0.9	1	9	-10
Cc1ccc(N/C=C(/C#N)c2ccsc2)cc1	0.7	0.4	16	64*	33
CCOc1ccc(C(=O)NC2CCN(C(=S)NCc3ccco3)CC2)cc1	0.8	0.8	16	17	19
C=C(C)c1cccc(C(C)(C)NC(=O)N2CCCC2)c1	x	x	4	x	x
CCCS(=O)(=O)c1nc(S(=O)(=O)c2ccc(C)cc2)c(N2CCCC2)s1	0.6	0.8	1	17	44
CNS(=O)(=O)c1cccc(C(=O)OCc2cc(=O)n3cc(Br)ccc3n2)c1	x	x	13	x	x
O=C(NCCc1c[nH]c2ccccc12)C(F)(F)C(F)F	0.7	0.3	8	72*	27
CCOC(=O)C1=C(C)NC(=O)NC1/C(C)=C/c1ccccc1 (configuration not stated)	0.3	0.2	3	78*	69*
O=C(NNC1=Nc2cccc3cccc1c23)c1ccccc1Br	x	x	6	x	x
CC1Cc2ccccc2N1C(=O)Cn1c(=O)oc2cc(S(=O)(=O)NC3CCCC3)ccc21 (configuration not stated)	0.3	0.7	10	31	69*
O=C(NC(CSCc1ccccc1)C(=O)N/N=C/c1ccc(O)cc1O)c1ccc([N+](=O)[O-])cc1 (configuration not stated)	0.7	0.8	20	23	26
Cc1ccc(OCC(=O)N2CCN(c3nnc(-c4ccc(C)cc4)c4ccccc34)CC2)cc1	0.1	0.1	21	88*	92*
CNc1nc(N)c([N+](=O)[O-])c(NCCO)n1	x	x	20	x	x
CCCCn1c(C)cc(/C=C(\C#N)C(=O)O)c1C	x	x	9	x	x
SMILES	CYP2C9 act	CYP2C19 activ	Measles CPE	CYP2C19 inhib	CYP2C9 inhib
COc1cccc(CNC(=O)C2=C(C)C(=O)OC23CCC(C)CC3)c1 (configuration not stated)	0.7	0.1	2	91*	25
Cc1ccccc1Cc1c(C)nc2ncnn2c1C	0.8	0.7	17	32	21
COc1ccccc1NC(=O)CSc1nnc(Cc2cc(=O)[nH]c(=O)[nH]2)n1-c1ccccc1	0.9	0.9	3	5	14
CSCCC(NC(=O)C1CCC(C)CC1)C(=O)O (configuration not stated)	1	1.2	3	-16	-2
CCN(CC)C(=O)CSc1nc2ccccc2c(=O)n1CC1CCCCC1	0.6	0.7	4	33	44
Cn1c(CNc2ccccn2)c(C#N)c2ccccc21	0.9	0.2	13	75*	11
COc1ccc(OC)c2[nH]c(=O)c(CCNC(=O)c3ccc(S(=O)(=O)N(C)C)cc3)cc12	0.7	1	12	3	33
Cc1ccc2c(c1)-c1cc(C)nn1C(c1ccc3c(c1)OCO3)N2 (configuration not stated)	0.1	0	4	96*	89*
O=C(c1noc2c1CCCCC2)N1CCOCC1	0.4	0.8	4	17	58*
O=C1CCC([N+](=O)[O-])C(c2ccc(Br)cc2)N1 (configuration not stated)	x	x	17	x	x
CCOC(=O)Cn1cnc2c(C#N)c3n(c2c1=O)CCCCC3	1	1	10	2	4
Nc1c(C(=O)NC2CCCC2)sc2nc(-c3cccs3)ccc12	0.6	0.3	3	72*	44
N/C(=N\OCC(=O)Nc1ccccc1)c1nonc1N	x	x	12	x	x
O=C(c1cn(-c2ccccc2)nc1-c1cccs1)N1CCN(c2ccccn2)CC1	0	0	9	96*	100*
COC(=O)C1C(=O)C2=C(CC1C)NC(C)=C(C(=O)OC(C)C)C2c1ccc(OC)c(O)c1 (configuration not stated)	0.8	1.1	1	-11	15
COc1ccc(C2=NN(C(=O)c3ccc(Cl)c([N+](=O)[O-])c3)C(c3ccccc3)C2)cc1 (configuration not stated)	x	x	5	x	x
Cc1ccc2nc(SCC(=O)Nc3cccc([N+](=O)[O-])c3)[nH]c2c1	0.1	0.5	56	46	90*
CCOC(=O)CN1C(=O)C(O)(CC(=O)c2cccc(OC)c2)c2ccccc21 (configuration not stated)	0.7	0.4	23	63*	28
Cc1ccc(Cn2nnc3c(=O)[nH]c(C4CCN(S(=O)(=O)c5ccc(C)cc5)CC4)nc32)cc1	0	0.2	3	78*	98*
c1coc(-c2nnc(SCc3cn4ccccc4n3)o2)c1	1	0.5	4	46	-2
CC1CC(C)CN(C(=O)Cn2c(=O)n(CCCCC(=O)NCc3ccco3)c(=O)c3ccccc32)C1 (configuration not stated)	0.2	0.7	31	29	79*
CCOc1ccc(S(=O)(=O)NCCC(=O)OC(C)C(=O)N2CCc3ccccc32)cc1 (configuration not stated)	2.1*	0.5	54*	50*	-114
COc1ccc2c(c1)c1nc3ccccc3nc1n2Cc1ccc(OC(C)C)c(OC)c1	x	x	14	x	x
S=c1[nH]nc(-c2ccncc2)n1/N=C/c1cccc2ccccc12	x	x	29*	x	x
CC(=O)Nc1ccc(S(=O)(=O)N2CCN(C)CC2)cc1	1.1	0.9	15	6	-12
Cc1nc(-c2cccc(S(=O)(=O)N3CCCC(C)C3)c2)cs1 (configuration not stated)	0.7	0.9	3	14	28

Bioassay records (PubChem BioAssay)
